Measurements as given in PubChem BioAssay AID1446 (The Scripps Research Institute Molecular Screening Center, 2008).
Screen size: about 220,000 compounds; about 2,400 (1.1%) were called active. Shown is part of a subset that was picked to be rich in actives. Values without a mark were called inactive.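 How the source made its calls: active means inhibition above the campaign mean plus 3 SD over all tested compounds (cut at about 24% in these data); inactive means the rest.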

Assay: viability loss in Ba/F3 EpoR-JAK2V617F cells – cell-based, luminescence, JAK2V617F inhibitor project, primary screen (AID 1446);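 further: cytokine-independent growth of Ba/F3 cells driven by EpoR plus mutant JAK2; 0% = DMSO-treated cells and 100% = JAK inhibitor I control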
Details: ATP luminescence, at 5.6 µM, active compounds read high

Compound	inhibition
CCNc1nc(-c2cc3ccccc3o2)cs1	-1.02%
COc1ccc(S(=O)(=O)N(CC(=O)N/N=C/c2ccccc2C(=O)O)c2ccccc2OC)cc1	-2.32%
Cc1cc(C)cc(OCC(=O)Nc2ccc(S(=O)(=O)Nc3ccccn3)cc2)c1	-4.41%
COc1ccc(CN(C)C(C)C(=O)NC2CCCc3ccccc32)cc1 (stereo not given)	3.02%
Cn1c(SCC(=O)N/N=C/c2ccc(O)c(O)c2)nc2ccccc21	0.9%
COc1ccc(N(C(=O)c2ccc(C)cc2)S(=O)(=O)c2cccs2)cc1	0.51%
CCCCN1C(=O)/C(=C(/C#N)C(N)=O)c2ccccc21	-3.07%
CCCC1=Nc2cc(C(=O)NCc3ccco3)ccc2Sc2ccccc21	81.1% (active)
CCOC(=O)C(C)n1nc(-c2ccccc2)c2ccccc2c1=O (stereo not given)	-1.31%
COc1ccc(S(=O)(=O)NC(C)C)cc1C(=O)NC1CCCCC1	-1.5%
N#Cc1ccc(OCc2nnc(-c3ccc([N+](=O)[O-])cc3)o2)cc1	1.03%
CCCCCCCCn1c2c(c(=N)c3c1CCC3)CCCC2	101% (active)
Cn1c(=O)c2c(nc(NCCc3ccccc3)n2Cc2ccccc2)n(C)c1=O	1.54%
CCOc1cc(/C=C2/C(=N)N3OC(C)=CC3=NC2=O)ccc1OC	1.56%
COc1ccc(NS(=O)(=O)c2ccc(N3CCOCC3)c(NC(=O)c3ccccc3Br)c2)cc1	2.5%
NS(=O)(=O)c1ccc(NC(=O)COC(=O)c2ccc(Cl)nc2)cc1	0.7%
COc1ccc(C(=O)Nc2ccc(N3CCC(C)CC3)cc2)cc1Br	1.71%
COc1cc(C=O)ccc1Oc1nnnn1-c1ccccc1	1.87%
COCCCNC(=O)C1CCN(c2ccc(N3CCOCC3)nn2)CC1	-2.04%
Cc1onc(C(=O)NN)c1-c1csc(COc2ccccc2)n1	3.97%
CCCCCCNC(=O)CSc1nccn1Cc1ccccc1	-2.6%
CC(=O)N1CCN(S(=O)(=O)c2ccc(C)c([N+](=O)[O-])c2)C1C(C)C (stereo not given)	-3.14%
COc1ccccc1NC1=NC2(CCCC2)N=C(N)N1	1.28%
CCCOC(=O)c1[nH]c2c(c1C)C(=O)CC(c1cc(OC)c(OC)c(OC)c1)C2 (stereo not given)	17.1%

Compound	inhibition
CC(=O)Nc1ccc(C(=O)/C=C/c2ccc[nH]2)cc1	0.42%
CCN(CCNC(=O)C1=C(C)C(=O)OC12CCC(C)CC2)c1ccccc1 (stereo not given)	-2%
CCOc1ccc(S(=O)(=O)Nc2ccc(S(=O)(=O)Nc3cc(OC)ccc3OC)cc2)cc1	3.6%
Cc1ccc(O)c(CCc2ccccc2)n1	-4.38%
C=CCNC(=O)CSc1nc2scc(-c3ccco3)c2c(=O)n1CC=C	-2.22%
CCc1cccc(NC(=O)CCNS(=O)(=O)c2cccc3nonc23)c1	-3.57%
CCOC(=O)CSC1=C(C#N)C(c2sccc2C)CC(=O)N1 (stereo not given)	83.5% (active)
Cc1ccc(OCC(=O)N/N=C/c2ccncc2)cc1	-1.35%
COc1ccccc1Nc1nc(N)nc(CN(C)C2CCCCC2)n1	-3.54%
COc1ccc(C2c3ccc(O)cc3Oc3ncn(CCCO)c(=N)c32)cc1OC (stereo not given)	-1.6%
Cn1cc(C(=O)NCc2ccccc2F)cn1	-6.67%
O=C(CCl)Nc1ccc(Sc2ccc(NC(=O)CCl)cc2)cc1	39.2% (active)
CSc1ccc(CN2C(=O)NC3(CCCCCC3)C2=O)cc1	-4.13%
CN(C)c1cc[n+](Cc2ccccc2)cc1	87.3% (active)
Cc1ccccc1-c1nc(C#N)c(NCc2ccco2)o1	0.66%
CN(Cc1ccccc1)Cc1ccccc1F	3.28%
O=C(NC(Nc1nc2ccc([N+](=O)[O-])cc2s1)(C(F)(F)F)C(F)(F)F)c1ccccc1	70.1% (active)
COc1ccccc1N=Cc1c(O)c2ccccc2oc1=O	5.52%
CC(=O)Nc1ccc(/C(C)=N/NC(=O)CN(c2ccccc2Br)S(C)(=O)=O)cc1	-0.87%
O=C(Nc1ccccc1Cl)c1ccc2nsnc2c1	0.05%
CCCNc1c(N)c(=O)c1=O	1.36%
COc1cc(OC)c(C(=O)NC2CC(C)(C)NC(C)(C)C2)cc1OC	-0.48%
COc1ccc(-c2csc(Cc3nc(O)cs3)n2)cc1	-2.27%
O=c1[nH]c2ccccc2s1	1.22%

Compound	inhibition
CC(C)NC(=S)N1CCN(C(c2ccccc2)c2ccccc2)CC1	1.76%
Cn1ccc(=Nc2ccc(NC(=O)c3ccc(N=c4ccn(C)c5ccc([N+](=O)[O-])cc45)cc3)cc2)cc1	34.4% (active)
C/C(=N\NC(=O)OC(C)(C)C)c1ccc[nH]1	1.03%
CNCC(O)CN1CCN(c2ccccc2OC)CC1 (stereo not given)	-2.42%
C=CCNc1scc(-c2ccccc2)[n+]1CC=C	-1.89%
CCOc1cc(C(=O)N2CCc3cc(OC)c(OC)cc3C2)ccc1OC(F)F	82.7% (active)
Oc1ccc(/C=N/Nc2ccc(C(F)(F)F)cn2)cc1O	72% (active)
CC(=O)c1sc(NC(=O)c2cccc3ccccc23)nc1C	-0.63%
O=C(c1ccc(OC2CCN(Cc3ccccn3)CC2)cc1)N1CCCCCC1	-0.65%
CC(=O)c1ccc(NC(=O)CSC(=S)N2CCCC2)cc1	-0.78%
O=C(/C=C/c1ccc(OCc2c(F)cccc2Cl)cc1)N1CCOCC1	64.4% (active)
c1ccc(Cc2cc[n+](Cc3ccccc3)cc2)cc1	52.6% (active)
Cc1ccc2sc(NNC(=O)c3ccc4c(c3)OCCO4)nc2c1C	-3.73%
O=[N+]([O-])c1cc(C(F)(F)F)ccc1NN=C1CCCC1	-0.95%
Cc1nc(/N=C(\N)NC(=O)NC2CCCCC2)nc2ccccc12	2.92%
Cc1ccc(Nc2c3c(nc4ccccc24)CCC3)cc1	4.72%
O=C(CN1CCN(S(=O)(=O)c2ccc(Br)cc2)CC1)Nc1ccccc1C(=O)c1ccccc1	-3.02%
Cc1ccc(C2CC(=O)NC(SCC(=O)OCc3ccccc3)=C2C#N)o1 (stereo not given)	1.77%
CC1=NOC(=O)/C1=C\c1ccccc1	-4.85%
CCC(=O)Nc1ccc2c(c1)nc(CCN1CCN(C)CC1)n2C	0.28%
Cc1ccc(NC(=S)N(Cc2ccco2)C(C)c2cccs2)cc1 (stereo not given)	3.37%
CC(=O)Nc1nc2ccccc2n1Cc1ccc(C)cc1	-2.63%
COc1ccccc1CNC(=O)CNC(=O)c1cn(-c2ccccc2OC)c(=O)c2ccccc12	-3.01%
CCOC(=O)C(Sc1ncc(C#N)c(N)n1)C(C)C (stereo not given)	-2.24%

Compound	inhibition
O=[N+]([O-])c1ccc2nc(-c3ccccn3)[nH]c2c1	2.31%
COc1cc(OC)nc(S(C)(=O)=O)n1	-3.65%
CC(C)(C)NC(=O)COC(=O)c1cc(Br)ccc1Cl	-5.58%
CCCOC(=O)c1[nH]c2c(c1C)C(=O)CC(c1cccs1)C2 (stereo not given)	74.3% (active)
COC(=O)CNC(=O)c1ccccc1F	-2.64%
COc1ccc(CS(=O)/C(Cl)=C(/Cl)C(=O)Nc2ccc(OC)nc2)cc1 (stereo not given)	101% (active)
CC(C)c1nc2ccc(C(=O)O)cc2[nH]1	-2.92%
COC(=O)Cn1c(O)c(N=NC(=O)OC)c2ccccc21	-2.09%
CC(C)(C)c1ccc(CCC2OCC(CN3CCOCC3)O2)cc1 (stereo not given)	0.42%
Cc1nc2ccc(C(=O)O)cc2[nH]1	-7.6%
Cc1c(/C=N\NC(=O)c2cc3ccccc3o2)c2ccccc2n1C	34.8% (active)
COc1ccc(Cn2c(=O)cc(C)[nH]c2=S)cc1	2.03%
Cc1ccc(CNC(=O)C2CC(c3ccccc3[N+](=O)[O-])=NO2)o1 (stereo not given)	-5.08%
Cc1ccc(NC(=O)CC(=O)Nc2ccc(C)cc2)cc1	-3.42%
Cc1ccc(C2=NN(C)c3nc4ccccc4n3C2)cc1	56.8% (active)
COc1ccc(Cn2c(-c3ccc(Cl)cc3)c[n+]3ccccc23)cc1	88.9% (active)
CN(NC(=O)c1ccccc1)c1nc2ccccc2nc1C(F)(F)F	-2.71%
O=C(Nc1cccc(F)c1)c1ccc(S(=O)(=O)N2CCCC2)cc1	2.9%
COc1ccc(NC(=O)Nc2ccc3nc(C)c(C)nc3c2)cc1	-2.47%
Cc1ccc(O)c(CNc2nc3ccccc3n2C)c1	1.4%
CC1(C)CC(=O)C=C(N2CCCC2)C1	-0.55%
O=c1oc2ccccc2cc1-c1cn(-c2ccccc2)c(=S)[nH]1	35.7% (active)
Cc1ccc(NC(=S)N(CCCN2CCC(C)CC2)Cc2ccco2)cc1	25.4% (active)
